{"source": "the supplement of paper PMC8728848", "binders": {"B1": {"name": "Gal 8 (Homo sapiens) (protein)", "chain": "MLSLNNLQNIIYNPVIPYVGTIPDQLDPGTLIVICGHVPSDADRFQVDLQNGSSVKPRADVAFHFNPRFKRAGCIVCNTLINEKWGREEITYDTPFKREKSFEIVIMVLKDKFQVAVNGKHTLLYGHRIGPEKIDTLGIYGKVNIHSIGFSFSSDLQSTQASSLELTEISRENVPKSGTPQLQTVSPSWDLQGHGSETFCSVLWTRVFLEIAFCRPIGLTVASFQSLPFAARLNTPMGPGRTVVVKGEVNANAKSFNVDLLAGKSKDIALHLNPRLNIKAFVRNSFLQESWGEEERNITSFPFSPGMYFEMIIYCDVREFKVAVNGVHSLEYKHRFKELSSIDTLEINGDIHLLEVRSW"}}, "test_in_all_cases": "glycan array binding signal (z-score within array); higher = stronger binding", "settings_in_all_cases": "glycan notation: IUPAC condensed, linker removed", "key": {"[1]": {"target": "GalNAc(b1-4)GlcNAc(b1-2)Man(a1-3)[GalNAc(b1-4)GlcNAc(b1-2)Man(a1-6)]Man(b1-4)GlcNAc(b1-4)GlcNAc", "method_in_brief": "(§1)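 The Consortium for Functional Glycomics database supplied 3228 glycan arrays, of which those lacking an available protein sequence were dropped. The binding signal, a within-array Z-score, was averaged across arrays of the same protein sequence and across linkers. Negative scores can be read as non-binding.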"}, "[2]": {"target": "GlcNAc(b1-2)[GlcNAc(b1-4)]Man(a1-3)[GlcNAc(b1-2)Man(a1-6)]Man(b1-4)GlcNAc(b1-4)GlcNAc", "method_in_brief": "as §1"}, "GlcNAc(b1-3)Gal(b1-4)Glc": {"target": "GlcNAc(b1-3)Gal(b1-4)Glc", "method_in_brief": "as §1"}, "[3]": {"target": "GlcNAc(b1-3)Gal(b1-4)GlcNAc(b1-3)Gal(b1-4)GlcNAc(b1-2)[GlcNAc(b1-3)Gal(b1-4)GlcNAc(b1-3)Gal(b1-4)GlcNAc(b1-6)]Man(a1-6)[GlcNAc(b1-3)Gal(b1-4)GlcNAc(b1-3)Gal(b1-4)GlcNAc(b1-2)Man(a1-3)]Man(b1-4)GlcNAc(b1-4)[Fuc(a1-6)]GlcNAc", "method_in_brief": "as §1"}, "[4]": {"target": "GlcNAc(b1-3)Gal(b1-4)GlcNAc(b1-3)Gal(b1-4)GlcNAc(b1-3)Gal(b1-4)GlcNAc(b1-2)[GlcNAc(b1-3)Gal(b1-4)GlcNAc(b1-3)Gal(b1-4)GlcNAc(b1-3)Gal(b1-4)GlcNAc(b1-6)]Man(a1-6)[GlcNAc(b1-3)Gal(b1-4)GlcNAc(b1-3)Gal(b1-4)GlcNAc(b1-3)Gal(b1-4)GlcNAc(b1-2)Man(a1-3)]Man(b1-4)GlcNAc(b1-4)[Fuc(a1-6)]GlcNAc", "method_in_brief": "as §1"}, "[5]": {"target": "GlcNAc(b1-3)Gal(b1-4)GlcNAc(b1-3)Gal(b1-4)GlcNAc(b1-3)Gal(b1-4)GlcNAc(b1-3)Gal(b1-4)GlcNAc(b1-2)[GlcNAc(b1-3)Gal(b1-4)GlcNAc(b1-3)Gal(b1-4)GlcNAc(b1-3)Gal(b1-4)GlcNAc(b1-3)Gal(b1-4)GlcNAc(b1-6)]Man(a1-6)[GlcNAc(b1-3)Gal(b1-4)GlcNAc(b1-3)Gal(b1-4)GlcNAc(b1-3)Gal(b1-4)GlcNAc(b1-3)Gal(b1-4)GlcNAc(b1-2)Man(a1-3)]Man(b1-4)GlcNAc(b1-4)[Fuc(a1-6)]GlcNAc", "method_in_brief": "as §1"}, "[6]": {"target": "GlcNAc(b1-3)[GlcNAc(b1-6)]Gal(b1-4)GlcNAc", "method_in_brief": "as §1"}, "[7]": {"target": "GlcNAc(b1-3)[GlcNAc(b1-6)]GlcNAc(b1-4)GlcNAc", "method_in_brief": "as §1"}, "[8]": {"target": "GlcNAc(b1-4)Gal(b1-4)GlcNAc", "method_in_brief": "as §1"}, "[9]": {"target": "GlcNAc(b1-4)GlcNAc(b1-4)GlcNAc(b1-4)GlcNAc(b1-4)GlcNAc(b1-4)GlcNAc", "method_in_brief": "as §1"}, "[10]": {"target": "Man(a1-3)[Man(a1-6)]Man(b1-4)GlcNAc(b1-4)[Fuc(a1-6)]GlcNAc", "method_in_brief": "as §1"}, "[11]": {"target": "Neu5Ac(a2-3)Gal(b1-3)GalNAc(b1-3)Gal(a1-4)Gal(b1-4)Glc", "method_in_brief": "as §1"}, "[12]": {"target": "Neu5Ac(a2-3)Gal(b1-3)GlcNAc(b1-2)Man(a1-3)[Neu5Ac(a2-3)Gal(b1-3)GlcNAc(b1-2)Man(a1-6)]Man(b1-4)GlcNAc(b1-4)GlcNAc", "method_in_brief": "as §1"}, "[13]": {"target": "Neu5Ac(a2-3)Gal(b1-4)GlcNAc(b1-2)[Neu5Ac(a2-3)Gal(b1-4)GlcNAc(b1-4)]Man(a1-3)[GlcNAc(b1-4)][Neu5Ac(a2-3)Gal(b1-4)GlcNAc(b1-4)Man(a1-6)]Man(b1-4)GlcNAc(b1-4)GlcNAc", "method_in_brief": "as §1"}, "[14]": {"target": "Neu5Ac(a2-3)Gal(b1-4)GlcNAc(b1-3)Gal(b1-4)GlcNAc(b1-3)Gal(b1-4)GlcNAc", "method_in_brief": "as §1"}, "[15]": {"target": "Neu5Ac(a2-3)Gal(b1-4)GlcNAc(b1-6)[Gal(b1-3)]GalNAc", "method_in_brief": "as §1"}, "[16]": {"target": "Neu5Ac(a2-6)Gal(b1-4)GlcNAc(b1-2)Man(a1-6)[Man(a1-3)]Man(b1-4)GlcNAc(b1-4)GlcNAc", "method_in_brief": "as §1"}, "[17]": {"target": "Neu5Ac(a2-6)Gal(b1-4)GlcNAc(b1-3)Gal(b1-4)[Fuc(a1-3)]GlcNAc(b1-3)Gal(b1-4)[Fuc(a1-3)]GlcNAc", "method_in_brief": "as §1"}, "[18]": {"target": "Neu5Ac(a2-8)Neu5Ac(a2-3)[Gal(b1-3)GalNAc(b1-4)]Gal(b1-4)Glc", "method_in_brief": "as §1"}, "[19]": {"target": "Neu5Ac(a2-8)Neu5Ac(a2-3)[GalNAc(b1-4)]Gal(b1-4)Glc", "method_in_brief": "as §1"}, "[20]": {"target": "Neu5Ac(a2-8)Neu5Ac(a2-8)Neu5Ac", "method_in_brief": "as §1"}}, "note": "The sample as a whole holds a higher share of the strongest signals than the screen did."}
{"binder": "B1", "values": [{"measurement": "glycan array binding signal (z-score)", "setting": "[1]", "result": -0.353}, {"measurement": "glycan array binding signal (z-score)", "setting": "[2]", "result": -0.354}, {"measurement": "glycan array binding signal (z-score)", "setting": "GlcNAc(b1-3)Gal(b1-4)Glc", "result": -0.338}, {"measurement": "glycan array binding signal (z-score)", "setting": "[3]", "result": 5.71}, {"measurement": "glycan array binding signal (z-score)", "setting": "[4]", "result": 4.87}, {"measurement": "glycan array binding signal (z-score)", "setting": "[5]", "result": 6.06}, {"measurement": "glycan array binding signal (z-score)", "setting": "[6]", "result": -0.41}, {"measurement": "glycan array binding signal (z-score)", "setting": "[7]", "result": -0.727}, {"measurement": "glycan array binding signal (z-score)", "setting": "[8]", "result": -0.2}, {"measurement": "glycan array binding signal (z-score)", "setting": "[9]", "result": -0.392}, {"measurement": "glycan array binding signal (z-score)", "setting": "[10]", "result": -0.357}, {"measurement": "glycan array binding signal (z-score)", "setting": "[11]", "result": 0.798}, {"measurement": "glycan array binding signal (z-score)", "setting": "[12]", "result": -0.328}, {"measurement": "glycan array binding signal (z-score)", "setting": "[13]", "result": -0.314}, {"measurement": "glycan array binding signal (z-score)", "setting": "[14]", "result": 2.12}, {"measurement": "glycan array binding signal (z-score)", "setting": "[15]", "result": -0.143}, {"measurement": "glycan array binding signal (z-score)", "setting": "[16]", "result": -0.357}, {"measurement": "glycan array binding signal (z-score)", "setting": "[17]", "result": -0.378}, {"measurement": "glycan array binding signal (z-score)", "setting": "[18]", "result": -0.355}, {"measurement": "glycan array binding signal (z-score)", "setting": "[19]", "result": -0.398}, {"measurement": "glycan array binding signal (z-score)", "setting": "[20]", "result": -0.396}]}
